The list is not random: actives were taken first. Their share in the collection is about 1.3%.
NCOA3 inh = inhibitors of human steroid receptor coactivator 3 (SRC3) | inhibition, % at 3.6 µM | actives 0.17% (n = 360,000) | HEK293 GAL4-SRC3 luciferase reporter, luminescence | Q9Y6Q9 | AID 588352;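 active = inhibition above a per-campaign cutoff, the mean of all compounds plus 3 SD, cut at about 60% in these data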;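 note: 0% = DMSO-treated cells and 100% = gossypol-treated cells at 36 µM; higher means less SRC3-driven luciferase light from the GAL4 reporter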
COUP-TFII inh = blocks human COUP-TFII nuclear receptor | HEK293T NGFI-A luciferase reporter, luminescence | P24468 | actives 0.7% (n = 370,000) | inhibition, % at 8.6 µM | AID 686940;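 active = inhibition above a per-plate cutoff, mean inhibition of test wells between control levels plus 3 SD, cut at about 38% in these data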;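 note: cells cotransfected with COUP-TFII expression vector driving the NGFI-A reporter; 0% = median of COUP-TF2 test wells and 100% = reporter-only cells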
SRC2 inh = human SRC2 (NCOA2) inhibition; Q15596; HEK293 GAL4-SRC2 luciferase reporter, luminescence; inhibition, % at 9 µM; actives 0.17% (n = 370,000); AID 651957;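 active = inhibition above the mean inhibition of all tested compounds plus 3 SD, set per campaign, cut at about 52% in these data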;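 note: 0% = DMSO treated cells and 100% = cells given Gossypol at 36 µM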
Target sequence (Q15596 whole entry, looked up, the tested form may be a part): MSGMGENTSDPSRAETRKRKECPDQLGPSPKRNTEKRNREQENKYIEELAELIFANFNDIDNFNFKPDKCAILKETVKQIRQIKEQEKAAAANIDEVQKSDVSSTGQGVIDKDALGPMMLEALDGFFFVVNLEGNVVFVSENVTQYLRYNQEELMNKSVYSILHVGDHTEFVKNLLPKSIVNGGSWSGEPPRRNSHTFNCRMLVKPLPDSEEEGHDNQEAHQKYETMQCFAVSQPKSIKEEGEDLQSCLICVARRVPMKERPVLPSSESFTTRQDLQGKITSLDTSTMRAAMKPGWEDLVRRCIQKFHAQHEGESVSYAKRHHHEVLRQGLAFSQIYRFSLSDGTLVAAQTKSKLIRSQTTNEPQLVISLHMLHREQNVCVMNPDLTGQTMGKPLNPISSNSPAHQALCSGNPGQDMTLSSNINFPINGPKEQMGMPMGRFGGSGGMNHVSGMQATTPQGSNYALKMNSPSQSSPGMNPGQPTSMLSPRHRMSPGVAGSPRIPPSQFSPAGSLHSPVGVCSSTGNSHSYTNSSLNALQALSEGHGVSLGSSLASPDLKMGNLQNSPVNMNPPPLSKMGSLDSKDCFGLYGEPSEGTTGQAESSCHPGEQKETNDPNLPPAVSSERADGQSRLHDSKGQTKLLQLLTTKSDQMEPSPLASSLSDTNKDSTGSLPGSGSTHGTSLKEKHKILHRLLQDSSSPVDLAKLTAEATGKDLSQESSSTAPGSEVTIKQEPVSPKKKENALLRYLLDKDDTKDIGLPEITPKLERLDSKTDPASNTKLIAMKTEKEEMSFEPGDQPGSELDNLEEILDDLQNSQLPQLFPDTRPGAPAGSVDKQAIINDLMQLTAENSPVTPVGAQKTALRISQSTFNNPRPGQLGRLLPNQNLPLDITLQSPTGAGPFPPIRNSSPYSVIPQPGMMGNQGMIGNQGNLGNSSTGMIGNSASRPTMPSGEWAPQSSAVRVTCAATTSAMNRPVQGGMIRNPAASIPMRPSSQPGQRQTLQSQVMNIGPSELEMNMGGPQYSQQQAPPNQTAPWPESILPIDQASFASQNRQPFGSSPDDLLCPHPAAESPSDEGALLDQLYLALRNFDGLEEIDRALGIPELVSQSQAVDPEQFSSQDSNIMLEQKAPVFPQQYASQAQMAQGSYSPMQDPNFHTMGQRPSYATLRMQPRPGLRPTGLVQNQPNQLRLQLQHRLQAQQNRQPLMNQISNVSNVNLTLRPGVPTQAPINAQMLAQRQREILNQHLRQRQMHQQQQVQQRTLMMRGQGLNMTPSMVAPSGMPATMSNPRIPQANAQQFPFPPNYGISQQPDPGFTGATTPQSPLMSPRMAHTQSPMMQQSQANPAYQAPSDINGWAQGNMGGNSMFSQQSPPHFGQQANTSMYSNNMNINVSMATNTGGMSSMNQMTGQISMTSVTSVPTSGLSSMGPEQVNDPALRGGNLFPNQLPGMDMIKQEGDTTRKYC
Gli-Sufu block = blocks Gli-Sufu signaling in a luciferase reporter; Sufu-KO-LIGHT fibroblasts, Gli luciferase reporter luminescence; inhibition, % at 5 µM; actives 0.74% (n = 340,000);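 active = inhibition above about 55%, limit read from the data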;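 note: 0% = DMSO-treated cells and 100% = wells with medium but no cells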
LRH-1 inv ag = suppresses constitutive activity of human LRH-1; O00482; HEK293T StAR-luciferase reporter, LRH-1 transfected, 24 h; inhibition, % at 3.6 µM; actives 0.13% (n = 360,000); AID 602396;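 active = inhibition above the mean inhibition of all tested compounds plus 3 SD, cut at about 73% in these data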;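 note: 0% = DMSO wells and 100% = reporter-only cells lacking LRH-1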
NCOA1 inh = human NCOA1 inhibition. actives 0.12% (n = 360,000). AID 588354. inhibition, % at 3.6 µM. HEK293 GAL4-SRC1 luciferase reporter, luminescence;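 active = inhibition above the campaign mean plus 3 SD, with each screening campaign given its own cutoff, cut at about 60% in these data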;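 note: 0% = DMSO treated cells and 100% = gossypol at 36 µM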
Gli antag conf = confirmation of Gli-SUFU pathway antagonists; AID 602428; inhibition, % at 5 µM; shares compounds with Gli-Sufu block; actives 40% (n = 2,500); Sufu-KO-LIGHT cells, Gli luciferase reporter, luminescence;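 active = mean inhibition at 5 µM reaching about 45%, limit read from the data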;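 note: plate controls were DMSO-treated cells for no effect and wells lacking cells for full effect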
SufuKO cytotox = counter-screen for Gli-SUFU antagonists: cytotoxicity. shares compounds with Gli-Sufu block. AID 651994. cytotoxicity, % at 5 µM. Sufu-KO-LIGHT cells cytotoxicity, ATP luminescence. actives 32% (n = 2,500);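 active = mean cytotoxicity at 5 µM above about 25%, limit read from the data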;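 note: cells exposed to compound overnight for roughly 16 to 18 hours; plate controls were DMSO wells with cells for no effect and medium without cells for full effect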
Wnt3a cs = Wnt3a reporter inhibition counter-screen; shares compounds with Gli-Sufu block; Wnt-LIGHT cells, Wnt3a-driven luciferase reporter, luminescence; inhibition, % at 6.25 µM; actives 20% (n = 2,500); AID 651995;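 active = mean inhibition above about 25%, limit read from the data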
Starred values were filed as active, the others as inactive.

How did CC(=O)Nc1ccc(S(=O)(=O)Nc2c(C)n(C)n(-c3ccccc3)c2=O)cc1 do in these assays?
NCOA3 inh: 14; COUP-TFII inh: 5; SRC2 inh: 18; Gli-Sufu block: 3; LRH-1 inv ag: 4; NCOA1 inh: -2

How did CC(C)(C)OC(=O)N1Cc2ccccc2C[C@H]1C(=O)NCC(=O)Nc1ccc2c(c1)OCCO2 do in these assays?
NCOA3 inh: 60; COUP-TFII inh: 24; SRC2 inh: 54*; Gli-Sufu block: 34; LRH-1 inv ag: 37; NCOA1 inh: 42

What do the screens show for `O=c1ccn(C2CC(O)C(COC(c3ccccc3)(c3ccccc3)c3ccccc3)O2)c(=O)[nH]1` (stereo not drawn)?
COUP-TFII inh: -6; SRC2 inh: 1

What do the screens show for `S=C1NC[C@H](CC2CCCCC2)N1CC1CCCCC1`?
NCOA3 inh: -1; COUP-TFII inh: 3; SRC2 inh: 14; Gli-Sufu block: 65*; LRH-1 inv ag: 0; NCOA1 inh: 3; Gli antag conf: 9; SufuKO cytotox: 19; Wnt3a cs: -2

How did O=c1c2ccccc2nc2n1C(CSCc1ccc(Cl)cc1Cl)CS2 (stereo not drawn) do in these assays?
NCOA3 inh: 27; COUP-TFII inh: 8; SRC2 inh: -14; Gli-Sufu block: 52; LRH-1 inv ag: -10; NCOA1 inh: 8; Gli antag conf: 44; SufuKO cytotox: 33*; Wnt3a cs: -7

What do the screens show for `Cc1nnc(C)n1/N=C/c1c(O)ccc2ccccc12`?
NCOA3 inh: 14; COUP-TFII inh: -7; SRC2 inh: 16; Gli-Sufu block: 3; LRH-1 inv ag: 11; NCOA1 inh: 11

What do the screens show for `O=[N+]([O-])c1ccccc1C1Nc2cccc3cccc(c23)N1`?
NCOA3 inh: 14; COUP-TFII inh: 3; SRC2 inh: 1; Gli-Sufu block: 20; LRH-1 inv ag: 3; NCOA1 inh: -15

What do the screens show for `Cc1cc(C)cc(Nc2nc3ccccc3c(=O)[nH]2)c1`?
NCOA3 inh: 0; COUP-TFII inh: -3; SRC2 inh: -37; Gli-Sufu block: 1; LRH-1 inv ag: 1; NCOA1 inh: 2

What do the screens show for `O=[N+]([O-])c1ccc(CSc2nnc(-c3cccnc3)o2)cc1`?
NCOA3 inh: 14; COUP-TFII inh: 25; SRC2 inh: 2; Gli-Sufu block: 6; LRH-1 inv ag: 28; NCOA1 inh: 13

Results for COc1cccc(CNS(=O)(=O)c2ccccc2Br)c1 ?
COUP-TFII inh: -1; SRC2 inh: 10

Results for Cc1cc(-c2ccc(C)c(S(=O)(=O)NCCCN3CCN(c4ccccc4F)CC3)c2)on1 ?
NCOA3 inh: 6; COUP-TFII inh: 31; SRC2 inh: 10; Gli-Sufu block: 56*; LRH-1 inv ag: 14; NCOA1 inh: 8; Gli antag conf: 39; SufuKO cytotox: 13; Wnt3a cs: 0

Results for Cc1cccc(Cl)c1NC(=O)NCCCN1CCOCC1 ?
COUP-TFII inh: -15; SRC2 inh: -9

How did CCCCc1ccc(S(=O)(=O)NCCc2ccncc2)cc1 do in these assays?
NCOA3 inh: 6; COUP-TFII inh: 19; SRC2 inh: 28; Gli-Sufu block: 15; LRH-1 inv ag: -3; NCOA1 inh: -1

Results for CC(NCc1ccc(OCC(N)=O)cc1)C12CC3CC(CC(C3)C1)C2 (stereo not drawn) ?
NCOA3 inh: -3; COUP-TFII inh: -8; SRC2 inh: 2; Gli-Sufu block: 51; LRH-1 inv ag: 13; NCOA1 inh: -4; Gli antag conf: 34; SufuKO cytotox: 12; Wnt3a cs: -20

How did Cc1noc(C)c1S(=O)(=O)N(C)C[C@H]1OCCCC[C@H](C)Oc2ccc(NC(=O)CCCN(C)C)cc2C(=O)N([C@H](C)CO)C[C@@H]1C do in these assays?
NCOA3 inh: 2; COUP-TFII inh: -21; SRC2 inh: 23; LRH-1 inv ag: -13; NCOA1 inh: -11

Results for CCCC(=O)NC(c1ccc(C(C)C)cc1)c1ccc2cccnc2c1O (stereo not drawn) ?
NCOA3 inh: 54; COUP-TFII inh: -4; SRC2 inh: 32; LRH-1 inv ag: 35; NCOA1 inh: -9

What do the screens show for `CCCC(=O)NC(c1ccccc1Cl)c1ccc2cccnc2c1O` (stereo not drawn)?
NCOA3 inh: 47; COUP-TFII inh: -6; SRC2 inh: 31; Gli-Sufu block: 83*; LRH-1 inv ag: 84*; NCOA1 inh: 53; Gli antag conf: 80*; SufuKO cytotox: 28*; Wnt3a cs: 69*

Results for COc1ccc(CNC(=O)CN2CCC(NC(=O)c3ccc(OC)cc3)CC2)cc1 ?
NCOA3 inh: -15; COUP-TFII inh: 5; SRC2 inh: -28; Gli-Sufu block: 62*; LRH-1 inv ag: -4; NCOA1 inh: -25; Gli antag conf: 26; SufuKO cytotox: 11; Wnt3a cs: -28

How did O=C(N[C@@H]1C/C=C\C[C@H](CC(=O)N(CCO)Cc2ccccc2)C(=O)N[C@@H](Cc2c[nH]c3ccccc23)COC1=O)OCC1c2ccccc2-c2ccccc21 do in these assays?
NCOA3 inh: 10; COUP-TFII inh: 7; SRC2 inh: 5; Gli-Sufu block: 53; LRH-1 inv ag: 4; NCOA1 inh: -13; Gli antag conf: 57*; SufuKO cytotox: 22; Wnt3a cs: -30

How did CCOCCCNC(=O)C(NC(=O)c1ccc(NC(C)=O)cc1)c1ccc(C)cc1 (stereo not drawn) do in these assays?
NCOA3 inh: 29; COUP-TFII inh: -5; SRC2 inh: 11; Gli-Sufu block: 96*; LRH-1 inv ag: -16; NCOA1 inh: 12; Gli antag conf: 14; SufuKO cytotox: 1; Wnt3a cs: 4

How did Cc1[nH]n(-c2nc(-c3ccc(Cl)cc3)cs2)c(=O)c1N=Nc1ccc(O)cc1 do in these assays?
NCOA3 inh: -13; COUP-TFII inh: -6; SRC2 inh: 13; Gli-Sufu block: 70*; LRH-1 inv ag: -37; NCOA1 inh: -21; Gli antag conf: 71*; SufuKO cytotox: 35*; Wnt3a cs: 29*

What do the screens show for `Cc1cccc(N(Cc2ccccc2)C(=O)CCl)c1`?
NCOA3 inh: 26; COUP-TFII inh: 10; SRC2 inh: 60*; Gli-Sufu block: 77*; LRH-1 inv ag: 33; NCOA1 inh: 2; Gli antag conf: 29; SufuKO cytotox: 28*; Wnt3a cs: -9

What do the screens show for `Cc1cccc(OCC(=O)Nc2ccc(S(=O)(=O)N3CCCC3)cc2)c1`?
NCOA3 inh: -8; COUP-TFII inh: 20; SRC2 inh: 5; Gli-Sufu block: -13; LRH-1 inv ag: 2; NCOA1 inh: -19

Screening data from PubChem.
